Screening results from PubChem BioAssay.
PERK inh – blocks human PERK kinase; Q9NZJ5; CHO PERK-DD fusion, SEAP luminescence translation reporter; inhibition, % at 5.6 µM; 0.17% of 220,000 active;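 active = inhibition above the mean inhibition of all tested compounds plus 3 SD, set separately per screening campaign, cut at about 2.9% in these data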;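 note: PERK kinase domain activated by AP20187 dimerizer at 100 nM; 0% = DMSO with dimerizer and 100% = rapamycin at 8.4 µM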
Target sequence (Q9NZJ5 whole entry, looked up, the tested form may be a part): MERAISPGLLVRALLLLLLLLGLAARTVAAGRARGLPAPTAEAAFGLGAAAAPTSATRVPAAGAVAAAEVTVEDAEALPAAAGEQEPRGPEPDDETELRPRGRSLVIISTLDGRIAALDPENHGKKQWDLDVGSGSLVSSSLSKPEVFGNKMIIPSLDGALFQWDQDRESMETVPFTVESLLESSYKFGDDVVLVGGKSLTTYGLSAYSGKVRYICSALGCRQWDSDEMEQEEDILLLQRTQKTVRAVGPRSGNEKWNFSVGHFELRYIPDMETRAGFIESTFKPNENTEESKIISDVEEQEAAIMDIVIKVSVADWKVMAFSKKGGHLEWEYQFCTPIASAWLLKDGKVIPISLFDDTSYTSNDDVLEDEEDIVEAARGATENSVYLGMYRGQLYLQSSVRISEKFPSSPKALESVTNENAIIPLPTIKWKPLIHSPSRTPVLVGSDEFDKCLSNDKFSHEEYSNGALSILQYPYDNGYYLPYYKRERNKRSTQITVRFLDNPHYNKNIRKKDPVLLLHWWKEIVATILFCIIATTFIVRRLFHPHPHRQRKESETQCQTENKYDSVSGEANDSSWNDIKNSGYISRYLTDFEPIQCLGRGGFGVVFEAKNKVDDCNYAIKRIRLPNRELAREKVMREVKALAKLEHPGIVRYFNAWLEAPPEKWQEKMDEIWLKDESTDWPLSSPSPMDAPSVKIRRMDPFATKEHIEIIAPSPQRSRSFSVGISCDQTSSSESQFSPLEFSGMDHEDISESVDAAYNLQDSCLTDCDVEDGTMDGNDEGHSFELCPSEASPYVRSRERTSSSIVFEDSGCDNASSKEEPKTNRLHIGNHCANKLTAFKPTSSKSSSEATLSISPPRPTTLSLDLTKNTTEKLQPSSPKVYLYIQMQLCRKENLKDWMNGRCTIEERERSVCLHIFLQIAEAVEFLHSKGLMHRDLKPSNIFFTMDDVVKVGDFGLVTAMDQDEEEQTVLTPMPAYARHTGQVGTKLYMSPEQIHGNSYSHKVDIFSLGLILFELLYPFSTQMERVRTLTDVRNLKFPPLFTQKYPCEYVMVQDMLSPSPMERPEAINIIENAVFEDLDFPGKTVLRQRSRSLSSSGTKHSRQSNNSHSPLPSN
WT yeast gro inh – growth inhibition of WT yeast, mitochondrial fusion screen; mitochondrial fusion phenotypic screen, WT strain; inhibition, % at 10 µM; 2.1% of 190,000 active; AID 1362; in the data active = inhibition above about 58%; tested in S. cerevisiae
Arbovirus anti – arbovirus infection inhibition; arbovirus infection cell-based antiviral screen; inhibition, % at 10 µM; 0.37% of 200,000 active; AID 1251; in the data active = inhibition above about 30%
ROMK mod – modulates human ROMK potassium channel activity; B-score at 10 µM; 2% of 130,000 active; P48048; Tet-inducible ROMK, thallium flux fluorescence; actives lie on both sides; AID 1918;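 active = signal ratio slope over the read window, or its plate-corrected B-score, at least 3 SD from the plate mean, either direction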;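 note: B-score of the F/F0 ratio slope over 7 to 12 s after thallium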
The depositor's hits bear a star; · = not tested or not shown; ! = a repeat was not active. An excerpt weighted towards active compounds, which were near 3.3% of everything screened.

SMILES	PERK inh	WT yeast gro inh	Arbovirus anti	ROMK mod
CC(C)Cc1csc(NC(=O)c2ccc(Br)cc2)c1C(=O)O	3.2*	·	·	·
CCOC(=O)C1CCCN(C(=O)CS(=O)(=O)Cc2ccccc2)C1 (centres undefined)	2	60*	7	0.93
Cc1ccc(Cl)cc1N1CCN(S(=O)(=O)N2CCCCC2)CC1	1	73*	-1	0.22
COc1cccc(NC(=S)N/N=C2/CCCCc3ccccc32)c1	0	65*	-3	·
COc1ccc(Cc2noc(CN3CCCC(OCc4ccccn4)C3)n2)cc1OC (centres undefined)	0	6	2	2
COc1ccc(C(=O)/C=C/C(=O)N(CC(=O)NC2CCCCC2)Cc2cccs2)c(O)c1	-2	65*	-34	-0.14
CN1N=C(c2ccc(F)c(F)c2)CSC1=NCc1ccccc1	0	69*	15	-1.5
CC12CCC(C/C1=N/OC(=O)c1cccc([N+](=O)[O-])c1)C2(C)C (centres undefined)	0	13	0	-0.63
O=C(CCn1nnc2ccccc21)Nc1nnc(Cc2ccccc2)s1	-1	67*	21	-0.11
Cc1ccc(C2CN(C)C3(C(=O)Nc4ccccc43)C23COc2ccccc2C3=O)cc1 (centres undefined)	-1	73*	-14	·
CCS(=O)(=O)n1nc(-c2ccccc2)nc1SC	2	9	6	·
COc1ccc2oc3cc(C)[n+]([O-])c(-c4ccc(Cl)cc4)c3c2c1	-1	11	45*	-0.019
CCOC(=O)N1CCN(C(=O)CSCC(=O)Nc2nc(-c3ccc(-c4ccccc4)cc3)cs2)CC1	0	31	-21	·
COc1cc(CNC(C)(C)CO)cc(Br)c1OCc1ccccc1	-1	-8	-38	-0.73
OCCNc1nc(SCc2ccccc2)nc2sc3c(c12)CCC3	0	78*	-11	·
O=C(N/N=C1\CCCc2ccccc21)c1cccc(Br)c1	0	-3	-4	-0.79
COc1ccc(C(=O)NNC(=O)CN2CCC(n3nnc4cc(C(F)(F)F)ccc43)CC2)cc1	1	11	1	·
COc1ccc(O[C@H]2C=C[C@@H](c3ccccc3)O[C@@H]2COC(=O)CC/C(C)=N/O[C@@H](C)CN2CCCCc3nc(C)c(C)cc32)cc1	0	67*	8	-2
OCCN1CCN(c2ncnc3c2c(-c2ccccc2)cn3-c2ccc(Br)cc2)CC1	-1	85*	-34	-0.6
O=C(OC(C(=O)Nc1cccc(C(F)(F)F)c1)c1ccccc1)C1CCCCC1 (centres undefined)	-1	62*	-22	-0.27
c1ccc(-c2cn(-c3ccccc3)c3[n+]2CCS3)cc1	0	28	24	-0.61
O=C(Nc1nnc(C2=COCCO2)o1)c1ccc(Cc2ccccc2)cc1	0	68*	-12	·
O=C(Nc1nc(-c2ccc(Cl)s2)cs1)c1cccs1	0	72	4	·
CC1=[N+](C)c2c(ccc3cccnc23)C1(C)C	0	82*	-12	0.35
CC(=O)c1cc2c(cc1NC(=O)c1ccccc1C)OCO2	-1	-2	-1	-0.97
SMILES	PERK inh	WT yeast gro inh	Arbovirus anti	ROMK mod
C#CCOCCOCCOCCNc1nc(N2CCN(C(=O)C(Cc3cc4ccccc4[nH]3)n3cc(C(N)Cc4ccc(O)cc4)nn3)CC2)nc(N2CCN(C(=O)C(Cc3cc4ccccc4[nH]3)n3cc(C(N)Cc4ccc(O)cc4)nn3)CC2)n1 (centres undefined)	0	-10	-6	·
O=C(/C=C/c1ccccc1)Nc1scc(-c2ccccc2)c1C(=O)O	2	-23	73*	0.25
N#CC(C#N)=C1C=CC=CN1/C(=C\c1ccco1)C(=O)c1ccc(Br)cc1	-1	71*	-48	·
CC(C)c1ccccc1NC(=O)COC(=O)COc1ccccc1[N+](=O)[O-]	0	14	-2	1.1
O=C(NCCc1ccc(Cl)cc1)c1ncn[nH]1	1	91*	-6	-0.095
COCCNC(=O)CNC(=O)c1nn(-c2ccc(OC)c(Cl)c2)c(=O)c2ccccc12	0	1	10	·
COc1ccc(OC)c(N(CC(=O)N2CCN(c3cc(Cl)ccc3C)CC2)S(C)(=O)=O)c1	-1	4	41*	-0.65
Oc1ccccc1C1CC(c2cccs2)=NC(c2cccc(Br)c2)N1 (centres undefined)	1	17	0	-0.55
Cc1cccc2cc(CN(Cc3cccnc3)C(=O)c3ccccc3F)c(Cl)nc12	-1	14	8	·
CCOC(=O)C1CCCN(Cc2ccccc2C)C1 (centres undefined)	1	26	2	-0.78
CCn1ccnc1CN(C)Cc1cn(-c2ccc(C)cc2)nc1-c1ccc(F)cc1	0	67	-22	-0.37
C=CCOC(=O)c1cn(CC)c2nc(C)ccc2c1=O	0	-8	-1	0.14
O=C(COC(=O)c1ccccn1)Nc1ccc2c(c1)OCO2	2	10	-4	-1.5
CCCCCCCSc1nsc(N)n1	1	66*	-21	·
O=c1/c(=C/c2ccc(O)c([N+](=O)[O-])c2)sc2nc3ccccc3n12	1	11	30*	1
Fc1ccc(NC(=S)Nc2ccccc2N2CCOCC2)cc1Cl	1	61*	-17	-0.28
CCCn1nnc(NC(=O)c2ccc(-c3cccc(Cl)c3)o2)n1	0	74*	-18	·
CN1CCN(CCCNC(=O)c2ccc(/C=C3\Sc4ccccc4N(Cc4ccccc4F)C3=O)cc2)CC1	0	49	-31	-1.1
O=C(O)c1cc(-c2ccc(/C=N/Nc3ccc(Cl)cc3)o2)ccc1Cl	1	62*	-31	·
CC(C)n1c(=O)[nH]c2ccccc21	1	-1	0	·
CCCN1CCN(C(c2cc3cc(OCC)ccc3[nH]c2=O)c2nnnn2C2CCCCC2)CC1 (centres undefined)	-1	-3	10	-2.4
O=S(=O)(NC(=S)NC1CCCCC1)c1ccc(Cl)cc1	2	0	7	1
CCOC(=O)c1c(C)[nH]c(C)c1C(=O)COC(=O)c1cc2ccccc2cc1O	0	74*	11	·
CCCn1nc([N+](=O)[O-])c(C(C#N)c2nc3ccccc3s2)c(Cl)c1=O (centres undefined)	-1	78*	-36	-0.79
CC1C(=O)N(Cc2ccc([N+](=O)[O-])cc2)c2ccccc2N1C(=O)C1CC1 (centres undefined)	0	1	0	-0.4
SMILES	PERK inh	WT yeast gro inh	Arbovirus anti	ROMK mod
N#C/C(=C\c1ccc(O)c([N+](=O)[O-])c1)C(=O)NCc1ccccc1	2	11	2	1.6
COc1ccc(/C=C/c2nc3sc4c(c3c(=O)o2)CCC4)cc1	0	·	·	·
Cc1ccc(CNC(=O)Cn2nnc3ccccc3c2=O)cc1	0	5	14	0.018
O=c1cc2c(nn1Cc1ccc(F)cc1)-c1ccccc1CC2	1	58	-5	-1.2
O=C1c2ccccc2C(=O)N1CCSc1nc2ccccc2c(=O)n1CCCN1CCOCC1	0	-5	8	-0.15
COc1ccc(CNCC(O)(c2ccc(F)cc2)c2ccc(F)cc2)cc1	0	13	2	-2.3
Cc1cccc(N2C(=O)C(Oc3ccc(Cl)cc3Cl)C2C=O)c1C (centres undefined)	0	75*	-20	-4.9*
COC(=O)Cc1c(C)nc2nc(NCc3ccccc3OC)[nH]n2c1=O	-1	2	5	·
C=CCOc1ccc2ccccc2c1CNCCCN1CCOCC1	-1	64*	0	·
Cc1cc(/C=c2\sc3nc4ccccc4n3c2=O)c(C)n1-c1ccc(C(=O)O)cc1	-1	8	37*	2.5
Cc1ccc2c(c1)c1c(n2CC(O)CNC(CO)(CO)CO)CCCC1 (centres undefined)	0	-6	7	·
O=C(O)c1cccc(NC(=O)c2cccc(S(=O)(=O)N3CCc4ccccc4C3)c2)c1	1	-13	2	-0.23
CCOC(=O)c1c(N)sc(C(=O)OCCOC)c1C	-1	16	-2	0.56
FC(F)(F)c1nc(N2CCCC2)ncc1-c1nnnn1-c1ccc(Cl)cc1	-2	59*	-17	·
